{"source": "PubChem BioAssay (NCI)", "note": "This is part of a sample that, as a whole, favours compounds with a hit. Of some 83,000 tested, about 20% had one in any assay.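 Growth was measured after 48 h exposure to one concentration of compound in 96-well plates. Values under 10 count as active.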 Values without a mark were called inactive. Active and inactive are the calls of the source.", "data": [{"test_system": "HL-60(TB) leukemia", "test": "NCI-60 one-dose screen, 48 h (100 = growth as untreated, 0 = no growth, -100 = all killed)", "settings": "10 µM unless noted", "values": [{"smiles": "Cc1ccc(NC(=O)N/N=C/c2c[nH]c3ccccc23)c(C)c1", "growth": "1.73% (active)"}, {"smiles": "CCN(C(=O)CN1C(=O)/C(=C/c2ccco2)SC1=S)C1CCS(=O)(=O)C1", "note": "(stereo unspecified)", "growth": "92.4%"}, {"smiles": "O=C(/C=C/Nc1ccc(F)cc1F)c1ccc2c(c1)Nc1ccccc1S2", "growth": "26.9%"}, {"smiles": "COc1ccc2[nH]c(=O)c(CSc3nccc(-c4ccc(OC)c(OC)c4)n3)cc2c1", "growth": "16.9%"}, {"smiles": "CCOC(=O)c1ccc(NC(=O)CSC(CC(=O)c2sc(Nc3ccccn3)nc2C)c2ccccc2F)cc1", "note": "(stereo unspecified)", "growth": "2.8% (active)"}, {"smiles": "O=C1Nc2ccc(F)cc2/C1=C/c1cccc(OCc2ccccn2)c1", "growth": "7.92% (active)"}, {"smiles": "CC(C)(C)C(=O)c1c2c(c3ccc4c5ccccc5ccc4n13)C(=O)c1ccccc1C2=O", "growth": "94.2%"}, {"smiles": "Cc1ccc(NCC(=O)Nn2c(COc3ccccc3)nc3ccccc3c2=O)cc1", "growth": "93.9%"}, {"smiles": "CC(=O)c1ccc(Nc2nc(SC(C)C)nc(-c3ccccc3)c2C#N)cc1", "growth": "93.6%"}, {"smiles": "C=C1CCC2C3(C)COC(c4cc(F)cc(F)c4)OC3CCC2(C)C1C/C=C1/C(=O)OCC1O", "note": "(stereo unspecified)", "growth": "-9.61% (active)"}, {"smiles": "COc1cc(C2CC(c3ccc(C(F)(F)F)cc3)=Nc3c(N)nc(N)nc3N2)ccc1Oc1nc(Nc2ccc(F)cc2)nc(N(C)C)n1", "note": "(stereo unspecified)", "growth": "13.7%"}, {"smiles": "Cc1ccc2nc(-c3ccc(-c4nnc(SCC(=O)Nc5ccc(Cl)cc5)o4)cc3)[nH]c2c1", "growth": "53.8%"}, {"smiles": "Cc1ccc2nc(-c3ccc(-c4nnc(SCC(=O)Nc5ccc(Br)cc5)o4)cc3)[nH]c2c1", "growth": "55.6%"}, {"smiles": "S=c1nc(-c2ccccc2)cc(-c2cc3ccccc3nc2Cl)[nH]1", "growth": "8.96% (active)"}, {"smiles": "Cc1ccc(C2=NN(c3nc(-c4cc5ccccc5oc4=O)cs3)C(c3ccc(C)cc3)C2)cc1", "note": "(stereo unspecified)", "growth": "91%"}, {"smiles": "O=C(c1ccc(Cl)cc1)C1[C@H](c2ccccc2Br)[C@@H](c2ccccc2)NC12C(=O)Nc1ccccc12", "note": "(stereo partly specified)", "growth": "-2.22% (active)"}, {"smiles": "COc1cc(NC(=O)c2cc(-c3ccc(F)cc3F)ccc2O)cc(OC)c1OC", "growth": "15.8%"}, {"smiles": "N/C(=N\\c1nc2ccccc2s1)NC(=O)Nc1ccc(Cl)cc1Cl", "growth": "-66% (active)"}, {"smiles": "Cn1cc(-c2cc3nc(-c4c[nH]c5ccccc45)cc(N)n3n2)c2ccccc21", "growth": "-41.2% (active)"}, {"smiles": "COc1cc(/C=C/C(=O)c2ccc(F)cc2)ccc1Oc1nc(Nc2ccc(F)cc2)nc(N(C)C)n1", "growth": "61.3%"}, {"smiles": "Nc1nn2c(-c3cc4cc(Br)ccc4oc3=O)ccnc2c1N=Nc1ccc(Br)cc1", "growth": "98.5%"}, {"smiles": "C/C(=N\\N=C\\c1cc([N+](=O)[O-])ccc1Cl)c1ccc2c(c1)Nc1ccccc1S2", "growth": "84.6%"}, {"smiles": "COc1cc(NC(=O)CSc2nnc(-c3ccc(-c4nc5ccc(Cl)cc5[nH]4)cc3)o2)cc(OC)c1OC", "growth": "8.77% (active)"}, {"smiles": "Cc1ccc2sc3c(c2c1)Oc1nc[nH]c(=O)c1C3c1cccc(F)c1", "note": "(stereo unspecified)", "growth": "99.3%"}, {"smiles": "COc1ccccc1-n1cc(C#N)c(N)c1C(=O)c1ccc(Cl)cc1Cl", "growth": "1.26% (active)"}, {"smiles": "Cc1ccc(-c2nc(Nc3ccccc3C(=O)O)c3ccccc3n2)cc1", "growth": "17.8%"}, {"smiles": "C/C(=C\\CSc1ccccc1C(=O)O)CCCC(C)CCCC(C)CCCC(C)C", "note": "(stereo unspecified)", "growth": "41.2%"}, {"smiles": "Nc1cc(-c2c[nH]c3ccc(Cl)cc23)nc2cc(-c3c[nH]c4ccccc34)nn12", "growth": "-18.2% (active)"}, {"smiles": "O=C1NC(=NC23CC4CC(CC(C4)C2)C3)N/C1=C\\c1ccc2ncccc2n1", "growth": "-19.1% (active)"}, {"smiles": "Cn1c(O)c(N=Nc2nc(-c3cc4ccccc4oc3=O)cs2)c2cc(Br)ccc21", "growth": "96.6%"}, {"smiles": "c1n[nH]cc1-c1nc2ccc3[nH]ncc3c2c2c1CC1(CCOCC1)CC2", "growth": "26.5%"}, {"smiles": "O=C1CCC(N2C(=O)c3cccc(NCCCCCC(=O)N4CCN(c5ccc6nc7c(nc6c5C(F)(F)F)C(=O)c5ncccc5C7=O)CC4)c3C2=O)C(=O)N1", "note": "(stereo unspecified)", "growth": "-25.2% (active)"}, {"smiles": "Nc1cc(-c2c[nH]c3ccc(Br)cc23)nc2cc(-c3c[nH]c4ccccc34)nn12", "growth": "-15% (active)"}, {"smiles": "CSc1ccc(C(=O)Nc2ccc3nn(/C(C#N)=C/c4ccccn4)nc3c2)cc1", "growth": "-21.9% (active)"}, {"smiles": "COc1ccc(OC)c(Cn2cc(C#N)c(N)c2C(=O)c2ccc(Br)cc2)c1", "growth": "20.7%"}, {"smiles": "COc1cc2c3c(n(CCCNC(C)C)c(=O)c2cc1OC)-c1nc2c(cc1C3=O)OCO2", "growth": "71.6%"}]}]}
